The list is not random: actives were taken first. Their share in the collection is about 5%.
ALR H2O2 inh – inhibitors of human ALR sulfhydryl oxidase, primary screen, biochemical, H2O2 detection, HRP-luminol luminescence, single point; FAD-linked sulfhydryl oxidase ALR (Homo sapiens), P55789; purified ALR, DTT oxidation; inhibition, % (no concentration beside the values); actives 3.8% (n = 290,000);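 active means mean replicate inhibition above about 79%, with every replicate also reaching it, limit read from the data; inconclusive means only one of the two criteria met; inactive means mean below limit and not every replicate reaching it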
CHT PAM – CHT positive allosteric modulators, primary screen, cell-based, membrane potential dye, choline EC20; High affinity choline transporter 1 (Homo sapiens), Q9GZV3; CHT-expressing cells; active compounds read high; LV-AA mutant CHT in HEK293 cells; B-score at 10 µM; actives 0.49% (n = 310,000); AID 488977, 2010;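 active means initial fluorescence not abnormally high and integrated response B-score, plate-corrected, over 3 SD above library mean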
Target sequence (Q9GZV3 whole entry, looked up): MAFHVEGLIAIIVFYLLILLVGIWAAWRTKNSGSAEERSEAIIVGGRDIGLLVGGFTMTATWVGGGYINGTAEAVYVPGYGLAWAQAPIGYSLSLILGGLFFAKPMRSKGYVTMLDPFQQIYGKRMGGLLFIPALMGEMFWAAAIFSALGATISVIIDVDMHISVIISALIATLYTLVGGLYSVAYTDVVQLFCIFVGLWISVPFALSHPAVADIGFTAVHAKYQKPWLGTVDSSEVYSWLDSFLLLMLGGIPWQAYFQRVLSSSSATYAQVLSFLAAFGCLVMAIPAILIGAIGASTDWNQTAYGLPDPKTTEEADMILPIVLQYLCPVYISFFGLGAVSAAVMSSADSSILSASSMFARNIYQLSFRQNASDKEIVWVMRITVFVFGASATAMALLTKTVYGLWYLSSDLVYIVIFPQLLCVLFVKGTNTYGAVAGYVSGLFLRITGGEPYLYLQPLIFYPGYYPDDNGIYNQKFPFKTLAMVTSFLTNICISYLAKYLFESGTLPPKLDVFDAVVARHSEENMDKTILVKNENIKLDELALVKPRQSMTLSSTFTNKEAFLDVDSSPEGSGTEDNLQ
AI-2 QS modul – Vibrio harveyi AI-2 quorum sensing modulators, primary screen, JMH597 strain, luminescence/OD600 ratio; AID 2094, 2009; Vibrio harveyi JMH597 AI-2 luminescence/OD600 ratio, 9 h; active compounds read low; strain lacks LuxN and CqsS sensors; 0 = neutral-control median; activity change, % at 7.5 µM; actives 0.4% (n = 300,000); in the data active means activity change below about -75%, passing the limit was not always enough; inconclusive means no clear call, values can overlap the other calls;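 further: luminescence divided by OD600 gain over 9 h not by final OD600 alone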
PREPL inhibitor – PREPL enzyme inhibitors, primary screen, biochemical, fluorescence polarization | recombinant PREPL, fluorescence polarization activity-based probe | inhibition, % at 5.96 µM | actives 0.68% (n = 320,000); in the data active means inhibition above about 43%;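 further: 0% = enzyme with DMSO and 100% = wells lacking enzyme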
CHT block – inhibitors of human choline transporter CHT; CHT-expressing cells, membrane potential dye, choline response; active compounds read low; B-score at 10 µM; actives 0.86% (n = 310,000); AID 488975, 2010;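 active means B-score over 3 SD under the library average, and starting fluorescence ratio not unusually high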;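 further: choline stimulus applied at its EC90 after an EC20 pre-addition; B-score computed on integrated fluorescence ratio after choline addition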
An asterisk follows results filed as active; i = inactive; ? = inconclusive; nt = no result shown.

SMILES	ALR H2O2 inh	CHT PAM	AI-2 QS modul	PREPL inhibitor	CHT block
O=c1cc(-c2c(F)c(F)c(F)c(F)c2F)oc2c(F)c(F)c(F)c(F)c12	57	i	-78*	6	i
COc1ccccc1Nc1nc(C2(C)CCC(=O)O2)cs1 (stereo not given)	96*	i	4	14	i
COc1cc(NC(=O)COc2ccc(-n3cnnn3)cc2)cc(OC)c1OC	-12	nt	nt	2	nt
O=C(O)c1cc(S(=O)(=O)N2CCCCC2)ccc1N1CCOCC1	nt	nt	nt	18	nt
COC(=O)c1sc(-c2cccs2)cc1NC(=O)/C=C/C(=O)O	98*	i	2	13	i
O=C(C1CCC1)N1CCN(c2ccnc3cc(Cl)ccc23)CC1	-4	i	-9	-4	i
Cc1ccc(Cl)c(N/C=C/C(=O)c2ccccc2)c1	11	i	19	9	i
CCN(CC)c1ccc(/C=N/NS(=O)(=O)c2ccc(C)c([N+](=O)[O-])c2)cc1	?	i	14	-3	i
COc1ccccc1CNc1ccc(CNc2ncn[nH]2)cc1	87*	i	7	11	i
COc1ccc(-n2c(C)cc(=O)[nH]c2=O)cc1	-10	i	1	16	i
CCCOC(=O)c1ccc(NC(=O)CSC2=Nc3ccccc3C3CC=NN23)cc1 (stereo not given)	97*	i	9	-10	i
C/C(=N\NC(=S)Nc1ccc(F)cc1)C1CC1	98*	i	13	9	i
O=S(=O)(Cc1ccccc1)N(O)c1ccccc1	99*	i	0	-1	i
Cc1c(C(=O)Oc2ccc(Cl)cc2)n(C)oc1=O	nt	i	5	2	i
CCCCc1nnc(NC(=O)CN2C(=O)c3ccccc3C2=O)s1	3	i	-86*	-5	i
CC1CCC(C(=O)c2c(O)c3ccccc3oc2=O)CC1 (stereo not given)	38	i	37	-8	-11*
CCOC(=O)c1c(NC(=O)CSc2nnc(C)s2)sc2c1CCN(C)C2	-7	7.6*	2	17	i
Cc1cc(C(=O)CN2C(=O)CCC2=O)c(C)n1Cc1ccccc1	94*	i	18	-1	i
C#CCOCCOCCOCCNc1nc(N2CCN(C(=O)CCCCCCCCCCNC(=O)[C@H](CO)n3cc(CCCCCN)nn3)CC2)nc(N2CCN(C(=O)CCCCCCCCCCNC(=O)[C@H](CCCN=C(N)N)n3cc(C[C@@H](C)CC)nn3)CC2)n1	-23	i	nt	64*	i
CCC(=O)NC(=S)NNC(=O)c1ccc(OC)cc1	59	i	-9	1	i
Cc1cc(C)c(C(=O)N2CCCC(C(=O)c3cc(F)ccc3F)C2)o1 (stereo not given)	-1	i	21	8	i
COc1ccc(CCNC(=O)c2ccccc2SC)cc1	1	i	9	-3	i
COc1ccc2c(c1OC)C(=O)N(c1cccc(NC(C)=O)c1)C2	97*	i	6	-1	i
CCCCCCCc1c(C#N)c(N)[nH]c(=S)c1C#N	96*	i	8	-2	i
CCn1c(=O)n(CC)c2cc(N3CCCC3)c(NC(=O)c3ccc(F)cc3)cc21	100*	i	6	10	i
SMILES	ALR H2O2 inh	CHT PAM	AI-2 QS modul	PREPL inhibitor	CHT block
Cc1ccccc1N=C1NC(=O)/C(=C/c2cccnc2)S1	4	i	nt	7	i
N=C1C(c2nc(-c3ccc(Cl)cc3)cs2)=C(O)CN1CCCN1CCOCC1	98*	i	13	57*	i
COc1ccc(S(=O)(=O)N(C)CC(=O)N2CCOCC2)cc1	-2	i	16	-8	i
c1ccc(CCNc2ncnc3nc[nH]c23)cc1	-7	i	14	10	i
Nc1ccc(N=Nc2ccc(N)cc2)cc1	98*	i	5	13	i
O=C1OCC(CO)(CO)N=C1NNc1ccc(Cl)c(Cl)c1	100*	i	14	-1	i
Cc1ccc(NC2CCCN(C(=O)c3ccccc3N3CCOCC3)C2)cc1C (stereo not given)	99*	i	17	22	i
COc1ccc(NC(=O)CSc2nnc(-c3cccnc3)o2)c(OC)c1	98*	i	28	1	i
Cc1ccc(NC(NC(=O)c2cccs2)C(Cl)(Cl)Cl)cc1 (stereo not given)	98*	i	13	-3	i
O=C1NC(=O)/C(=C/c2ccccc2Oc2ccc(Cl)cc2)S1	-8	i	17	21	i
Cc1ccc(-c2cnc(SCCNC(=O)c3ccco3)[nH]2)cc1	94*	i	9	13	i
CN(C)c1ccc(Nc2nc(N)c([N+](=O)[O-])c(N3CCOCC3)n2)cc1	99*	i	29	31	i
O=S(=O)(c1ccc(NCCOc2ccccc2)nc1)N1CCCC1	nt	nt	nt	-1	nt
O=C(COC(=O)CC1SC(N2CCCC2)=NC1=O)Nc1c(F)c(F)c(F)c(F)c1F (stereo not given)	nt	nt	nt	6	nt
COc1ccc(CNC(=O)CN2CCN(S(=O)(=O)c3cccs3)CC2)cc1OC	9	i	12	16	i
O=C(CC12CC3CC(CC(C3)C1)C2)NCC(c1ccc(F)cc1)N1CCOCC1 (stereo not given)	nt	i	11	0	i
COc1ccccc1NC(=O)Nc1ncccc1C	98*	i	5	-1	i
COc1c(C(=O)Nc2ccc(Cc3ccncc3)cc2)ccc2ccccc12	-20	i	24	9	i
O=C(CN1CCN(c2ccccc2)CC1)N1CCN(c2ccccc2)CC1	99*	i	10	17	i
NC(=O)C1CCN(C(=O)CCC(=O)c2cccs2)CC1	1	nt	nt	9	nt
COc1cc(C)c(-c2cc(C(=O)O)c(C)o2)cc1C(C)C	97*	i	10	12	i
O=C(O)Cc1ccc(C(=O)CSc2ccccc2)s1	98*	i	22	9	i
COc1ccc2[nH]c3c(Cl)ncnc3c2c1	47	i	1	9	i
COc1ccccc1N1CCN(C(=O)c2ccc3c(=O)n(Cc4ccc5c(c4)OCO5)c(=O)[nH]c3c2)CC1	-15	i	2	5	i
COc1cc(NC(=O)N2c3ccccc3Sc3ccccc32)c(C(=O)O)cc1OC	99*	i	29	12	i
